# For some assays here: Potency and affinity values are given separately.
# Legend:
# Design in all cases: scale not given: direction of the effect not stated beside the values
# [1] = biological target: Protein translocase subunit SecA (Escherichia coli (strain K12)) (UniProt P10408); assay: Assay to Identify E. coli SecA ATPase Inhibitors; type: functional; settings: 30 µM
# [2] = biological target: T1, Ubiquitin-activating enzyme e1, putative (Leishmania donovani (strain BPK282A1)) (UniProt E9BSI1); assay: Leishmania donovani Ubiquitin Activating Enzyme (LdE1); type: functional; settings: 30 µM
# T1 sequence (whole entry): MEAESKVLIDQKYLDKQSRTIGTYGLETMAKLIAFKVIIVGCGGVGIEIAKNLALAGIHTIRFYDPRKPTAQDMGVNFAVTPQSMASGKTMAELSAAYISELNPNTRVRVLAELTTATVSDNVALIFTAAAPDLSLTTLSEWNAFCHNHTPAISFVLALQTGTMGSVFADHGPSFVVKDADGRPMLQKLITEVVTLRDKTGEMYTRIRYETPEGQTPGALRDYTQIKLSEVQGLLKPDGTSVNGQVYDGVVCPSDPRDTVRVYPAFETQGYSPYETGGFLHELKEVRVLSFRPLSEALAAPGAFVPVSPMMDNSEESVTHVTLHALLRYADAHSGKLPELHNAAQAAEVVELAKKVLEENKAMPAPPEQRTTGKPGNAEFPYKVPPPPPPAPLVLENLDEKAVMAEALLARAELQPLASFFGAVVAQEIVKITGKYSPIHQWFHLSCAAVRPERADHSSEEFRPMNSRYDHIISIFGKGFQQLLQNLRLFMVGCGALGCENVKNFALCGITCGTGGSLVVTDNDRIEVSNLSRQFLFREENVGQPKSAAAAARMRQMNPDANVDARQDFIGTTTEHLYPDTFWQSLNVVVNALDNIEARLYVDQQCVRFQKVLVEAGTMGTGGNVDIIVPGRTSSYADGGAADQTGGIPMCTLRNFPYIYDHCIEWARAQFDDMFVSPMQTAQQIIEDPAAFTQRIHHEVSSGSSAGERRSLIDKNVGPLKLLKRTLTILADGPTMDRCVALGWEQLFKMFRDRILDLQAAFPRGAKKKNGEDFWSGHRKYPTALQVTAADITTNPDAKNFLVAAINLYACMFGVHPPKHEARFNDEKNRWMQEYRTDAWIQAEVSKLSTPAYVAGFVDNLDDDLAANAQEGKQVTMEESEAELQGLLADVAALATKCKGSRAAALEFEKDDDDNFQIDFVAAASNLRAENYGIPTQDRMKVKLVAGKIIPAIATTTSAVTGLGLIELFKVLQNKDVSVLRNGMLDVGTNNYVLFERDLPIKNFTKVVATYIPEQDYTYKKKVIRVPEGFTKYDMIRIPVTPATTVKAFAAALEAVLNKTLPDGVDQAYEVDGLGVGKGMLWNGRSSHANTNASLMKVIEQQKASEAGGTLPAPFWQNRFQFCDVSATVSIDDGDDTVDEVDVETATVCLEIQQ
# [3] = biological target: AMP-activated protein kinase, AMPK (Homo sapiens) (UniProt P54646+O43741+P54619+Q9UGJ0+Q9Y478+Q13131+Q9UGI9); assay: AMP-dependent Kinase enzyme assay. An in vitro enzyme assay that detects ADP turnover that is directly proportional to AMPK activity. This uses naive AMPK that is activated during the assay with MK-8722; type: functional; settings: 30 µM
# [4] = biological target: Sialic acid-binding Ig-like lectin 9 (Homo sapiens) (UniProt Q9Y336); assay: Hs-Siglec9 ALPHAscreen SOP 20170721; settings: 10 µM
# Trypanosoma cruzi = assay: Trypanosoma cruzi phosphomannomutase and mannose-1-phosphate guanylyltransferase assay; type: functional; settings: 10 µM
# [5] = biological target: T2, Arginase-2, mitochondrial (Homo sapiens) (UniProt P78540); assay: in vitro enzyme assay to detect the production of urea directly proportional to the activity of Arginase II; type: functional; settings: 33.3 µM; further: in the data most compounds retested in dose-response had high values
# T2 sequence (whole entry): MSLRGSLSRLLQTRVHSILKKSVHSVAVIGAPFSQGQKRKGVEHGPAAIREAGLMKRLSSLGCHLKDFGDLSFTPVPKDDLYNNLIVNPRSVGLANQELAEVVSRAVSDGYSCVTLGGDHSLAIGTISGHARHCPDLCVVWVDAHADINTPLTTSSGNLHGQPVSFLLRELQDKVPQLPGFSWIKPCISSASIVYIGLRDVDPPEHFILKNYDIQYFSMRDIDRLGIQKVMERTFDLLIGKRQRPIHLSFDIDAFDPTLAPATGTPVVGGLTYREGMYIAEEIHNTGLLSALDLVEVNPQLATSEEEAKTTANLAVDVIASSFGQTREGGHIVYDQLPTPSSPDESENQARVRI
# [6] = biological target: T3, Proteasome subunit beta (Trypanosoma cruzi) (UniProt O96673); assay: Trypanosoma cruzi proteasome chymotrypsin-like activity (TcProtChymo) assay.; further: in the data most compounds retested in dose-response had high values; type: functional; settings: 9.37 µM
# T3 sequence (whole entry): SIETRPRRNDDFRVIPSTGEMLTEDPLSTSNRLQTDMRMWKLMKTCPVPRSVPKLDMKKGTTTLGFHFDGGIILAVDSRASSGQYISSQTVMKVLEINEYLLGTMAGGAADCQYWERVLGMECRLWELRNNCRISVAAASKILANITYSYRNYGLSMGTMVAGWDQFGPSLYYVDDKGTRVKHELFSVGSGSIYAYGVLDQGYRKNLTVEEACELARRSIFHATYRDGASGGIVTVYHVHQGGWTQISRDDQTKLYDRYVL
# Homo sapiens = species: Homo sapiens; assay: To identify inhibition of the IFN signalling (Jak-Stat) pathway via expression of an eGFP reporter gene under the control of an IFN-stimulated response element (ISRE) containing MxA promoter.; type: functional; settings: 30 µM
# [7] = biological target: T4, Tyrosyl-tRNA synthetase, putative (Trypanosoma cruzi (strain CL Brener)) (UniProt Q4DSP6); assay: Trypanosoma cruzi tyrosyl tRNA synthetase (TcYRS) _High Tyrosine SOP; type: functional; settings: 30 µM; further: in the data most compounds retested in dose-response had high values
# T4 sequence (whole entry): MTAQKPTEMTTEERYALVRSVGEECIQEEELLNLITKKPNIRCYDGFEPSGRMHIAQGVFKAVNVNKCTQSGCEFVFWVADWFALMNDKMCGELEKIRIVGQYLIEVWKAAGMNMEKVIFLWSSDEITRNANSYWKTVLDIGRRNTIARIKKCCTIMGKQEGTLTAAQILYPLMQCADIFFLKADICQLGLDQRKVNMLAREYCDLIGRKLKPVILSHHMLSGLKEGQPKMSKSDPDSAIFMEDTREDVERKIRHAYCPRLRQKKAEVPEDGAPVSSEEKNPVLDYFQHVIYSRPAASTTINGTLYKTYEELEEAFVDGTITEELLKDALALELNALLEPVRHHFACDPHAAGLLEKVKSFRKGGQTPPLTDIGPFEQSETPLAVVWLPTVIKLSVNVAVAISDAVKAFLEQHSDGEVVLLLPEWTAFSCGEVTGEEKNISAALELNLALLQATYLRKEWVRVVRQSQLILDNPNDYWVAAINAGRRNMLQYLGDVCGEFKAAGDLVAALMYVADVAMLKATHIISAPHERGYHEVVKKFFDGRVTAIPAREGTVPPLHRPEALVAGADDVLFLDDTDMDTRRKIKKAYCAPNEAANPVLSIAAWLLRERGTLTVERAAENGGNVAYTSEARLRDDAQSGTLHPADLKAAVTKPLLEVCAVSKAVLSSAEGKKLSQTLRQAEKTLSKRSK
# [8] = biological target: T4, Tyrosyl-tRNA synthetase, putative (Trypanosoma cruzi (strain CL Brener)); assay: Trypanosoma cruzi tyrosyl tRNA synthetase (TcYRS) SOP; type: functional; settings: 30 µM
# [9] = biological target: Chromo domain-containing protein 1 (Saccharomyces cerevisiae (strain ATCC 204508 / S288c) (Baker's yeast)) (UniProt P32657); assay: ScCHD-1 Enzyme Inhibition Assay; type: functional; settings: 30 µM; further: in the data most compounds retested in dose-response had high values
# Chromo domain-containing protein 1 (Saccharomyces cerevisiae (strain ATCC 204508 / S288c) (Baker's yeast)), sequence (P32657 whole entry, the tested form may be a part): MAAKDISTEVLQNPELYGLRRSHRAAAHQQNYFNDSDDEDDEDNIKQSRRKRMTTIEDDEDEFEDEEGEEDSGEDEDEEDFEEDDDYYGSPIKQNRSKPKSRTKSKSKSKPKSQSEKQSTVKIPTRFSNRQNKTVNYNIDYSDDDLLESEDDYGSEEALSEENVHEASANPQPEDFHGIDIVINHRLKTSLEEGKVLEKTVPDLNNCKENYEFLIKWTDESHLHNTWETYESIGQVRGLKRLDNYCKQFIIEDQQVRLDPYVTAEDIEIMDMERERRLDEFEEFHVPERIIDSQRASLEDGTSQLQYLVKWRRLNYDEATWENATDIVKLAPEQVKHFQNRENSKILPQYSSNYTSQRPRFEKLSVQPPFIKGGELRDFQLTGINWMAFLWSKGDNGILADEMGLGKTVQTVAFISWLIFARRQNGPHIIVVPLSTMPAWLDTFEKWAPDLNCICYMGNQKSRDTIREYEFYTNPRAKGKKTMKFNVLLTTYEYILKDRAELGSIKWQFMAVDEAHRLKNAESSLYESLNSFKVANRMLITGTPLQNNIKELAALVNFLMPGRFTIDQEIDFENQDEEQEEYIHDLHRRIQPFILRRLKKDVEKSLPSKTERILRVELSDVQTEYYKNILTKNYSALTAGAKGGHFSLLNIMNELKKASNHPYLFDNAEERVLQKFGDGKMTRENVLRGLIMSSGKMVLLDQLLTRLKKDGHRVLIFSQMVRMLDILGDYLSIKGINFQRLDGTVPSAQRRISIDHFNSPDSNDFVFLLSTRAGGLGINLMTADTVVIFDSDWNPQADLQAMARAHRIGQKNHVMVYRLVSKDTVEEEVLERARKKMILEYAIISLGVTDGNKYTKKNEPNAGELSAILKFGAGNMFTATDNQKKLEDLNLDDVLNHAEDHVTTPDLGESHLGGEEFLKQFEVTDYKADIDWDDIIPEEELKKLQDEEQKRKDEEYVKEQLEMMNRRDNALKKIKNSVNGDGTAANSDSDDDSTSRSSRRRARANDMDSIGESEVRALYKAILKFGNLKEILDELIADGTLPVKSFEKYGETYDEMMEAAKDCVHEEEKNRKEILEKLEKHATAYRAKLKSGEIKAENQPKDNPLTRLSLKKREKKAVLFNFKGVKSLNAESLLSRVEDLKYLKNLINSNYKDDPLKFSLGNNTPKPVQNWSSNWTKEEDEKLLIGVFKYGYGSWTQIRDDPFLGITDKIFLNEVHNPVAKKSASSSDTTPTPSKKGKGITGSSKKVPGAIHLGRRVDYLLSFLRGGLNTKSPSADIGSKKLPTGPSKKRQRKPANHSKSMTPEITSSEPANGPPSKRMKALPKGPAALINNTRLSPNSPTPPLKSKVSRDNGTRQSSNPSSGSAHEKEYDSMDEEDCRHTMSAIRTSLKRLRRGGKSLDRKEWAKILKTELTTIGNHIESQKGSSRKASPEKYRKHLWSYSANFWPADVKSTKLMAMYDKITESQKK
# Sialic acid-binding Ig-like lectin 9 (Homo sapiens), sequence (Q9Y336 whole entry): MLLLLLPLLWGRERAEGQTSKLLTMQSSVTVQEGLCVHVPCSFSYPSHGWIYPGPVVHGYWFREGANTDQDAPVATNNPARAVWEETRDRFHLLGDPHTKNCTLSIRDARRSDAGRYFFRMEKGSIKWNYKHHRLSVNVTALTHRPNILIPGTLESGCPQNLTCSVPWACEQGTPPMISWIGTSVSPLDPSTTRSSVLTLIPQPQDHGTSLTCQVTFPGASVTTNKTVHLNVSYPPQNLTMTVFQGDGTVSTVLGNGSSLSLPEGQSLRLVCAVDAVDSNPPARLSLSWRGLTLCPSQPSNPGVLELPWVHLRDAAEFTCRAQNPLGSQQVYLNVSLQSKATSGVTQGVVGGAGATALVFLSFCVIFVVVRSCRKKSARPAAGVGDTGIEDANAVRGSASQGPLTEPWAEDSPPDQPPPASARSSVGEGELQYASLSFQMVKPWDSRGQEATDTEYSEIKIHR
# Protein translocase subunit SecA (Escherichia coli (strain K12)), sequence (P10408 whole entry): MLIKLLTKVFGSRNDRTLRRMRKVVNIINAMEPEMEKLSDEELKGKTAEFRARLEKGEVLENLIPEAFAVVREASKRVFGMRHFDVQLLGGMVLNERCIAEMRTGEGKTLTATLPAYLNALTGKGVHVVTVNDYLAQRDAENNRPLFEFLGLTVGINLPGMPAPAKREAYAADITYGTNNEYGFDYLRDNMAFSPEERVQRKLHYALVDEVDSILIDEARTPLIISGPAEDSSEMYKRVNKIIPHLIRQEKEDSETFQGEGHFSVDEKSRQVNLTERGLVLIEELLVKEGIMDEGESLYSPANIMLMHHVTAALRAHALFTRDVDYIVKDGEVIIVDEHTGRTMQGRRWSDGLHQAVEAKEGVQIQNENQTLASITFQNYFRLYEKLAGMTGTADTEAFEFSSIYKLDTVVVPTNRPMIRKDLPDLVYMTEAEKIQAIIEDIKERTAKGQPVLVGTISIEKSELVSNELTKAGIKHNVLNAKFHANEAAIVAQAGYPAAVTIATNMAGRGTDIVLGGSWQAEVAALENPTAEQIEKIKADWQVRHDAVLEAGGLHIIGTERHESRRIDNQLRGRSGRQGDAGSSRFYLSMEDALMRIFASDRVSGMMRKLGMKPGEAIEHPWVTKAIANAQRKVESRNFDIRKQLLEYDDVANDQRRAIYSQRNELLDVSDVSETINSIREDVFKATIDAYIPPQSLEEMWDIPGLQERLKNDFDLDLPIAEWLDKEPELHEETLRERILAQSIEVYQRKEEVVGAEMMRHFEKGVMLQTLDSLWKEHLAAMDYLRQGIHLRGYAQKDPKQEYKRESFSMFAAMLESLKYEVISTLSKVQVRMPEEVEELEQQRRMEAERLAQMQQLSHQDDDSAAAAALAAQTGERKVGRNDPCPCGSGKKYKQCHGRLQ
SMILES,Percent Effect [1] [%],Percent Effect [2] [%],Percent Effect [3] [%],Percent Effect [4] [%],Percent Effect (Trypanosoma cruzi) [%],Percent Effect [5] [%],Percent Effect [6] [%],Percent Effect (Homo sapiens) [%],Percent Effect [7] [%],Percent Effect [8] [%],Percent Effect [9] [%]
Cc1ccn2cc(C(=O)N3CCCC3c3c(C)nn(C)c3C)nc2c1 (configuration not stated),-7.15,8.86,7.77,-1.49,-3.79,1.5,9.09,4.07,5.21,0,-3.05
CCCS(=O)(=O)N1CCN(c2cc(-n3nc(C)cc3C)nc(C)n2)CC1,-2.23,0,-0.103,1.6,7.57,2.76,10.7,-11,2.15,-3.7,-4.3
CC(NC1(CNC(=O)C(C)(C)C#N)CCOCC1)c1ccccc1 (configuration not stated),-11.4,0,-1.47,-3.49,-3.03,-1.74,4.89,7,-7.53,-3.7,-3.14
Cn1c(CNc2c(F)cccc2-n2cccn2)cc(=O)n(C)c1=O,-1.07,6.94,-4.86,3.69,1.46,20.8,6.14,5.47,5.26,10.3,-0.228
COc1ccc(C2CC(=O)Oc3cc(C)[nH]c(=O)c32)cc1 (configuration not stated),-5.52,6.67,5.42,2.83,4.13,-0.528,11.1,3.33,2.12,5.13,-1.69
CCCc1nc(C)c(C(=O)NS(=O)(=O)c2ccc(C#N)cc2)s1,-4.98,10.8,-2.15,25.9,6.18,0.476,9.14,2.07,0.529,9.76,-9.01
Cn1cc(C(=O)NC[C@@H]2OC[C@H]3CN(S(C)(=O)=O)CC[C@H]32)cn1,-0.605,-74,-4.74,17,7.74,-1.6,11,9.87,5.21,1.24,-6.34
CN(CCNC(=O)N1CCN(Cc2ccon2)CC1)c1ccccc1,-4.87,5.33,-2.4,0.269,-5.75,2.6,12.2,-1.26,3.83,3.7,-4.99
Cc1cnn(CC2CCCN2Cc2nnc(Cc3ccccc3)o2)c1 (configuration not stated),-4.98,10.8,-8.22,-3.85,-9.15,6.81,3.96,19.9,4.43,3.7,-4.25
CC(C)N1CCC(Cc2cnc(-c3cccc(C(=O)O)c3)cn2)C1 (configuration not stated),-3.78,1.35,12.1,1.95,1.19,1.62,-3.59,7.71,0,9.09,5.67
O=C(O)c1cc(S(=O)(=O)Nc2cc(F)ccc2F)cc2c1OCCO2,-3.9,-2.63,4.03,6.95,-6.44,3.6,4.65,3.03,0.493,1.24,-3.53
Cc1ccccc1N1CCCN(C(=O)CCCS(N)(=O)=O)CC1,-0.353,8.22,25.9,2.05,-8.62,2.73,23.8,28.3,3.23,2.5,-13.8
Cc1cc(C)n(C2CCCN(C(=O)c3cc(C4CC4)on3)C2)n1 (configuration not stated),-4.93,5.2,-0.0913,-0.636,4.41,-1.05,13.8,-1.26,1.91,9.41,-18.6
O=C(C1CCOCC1)N1C[C@@H]2C[C@@H](c3nc(C4CC4)cs3)O[C@@H]2C1,0.171,16.4,-11.2,8.5,3.57,-11.6,13.8,1.09,11.5,21,0.447
Cc1cc(N2CCN(Cc3nccn3C)CC2)cc(C)n1,-3.69,1.39,-5.16,-5.41,-5.93,-0.883,12.1,-10.6,0,-2.56,-1.23
COCCN1CCN(Cc2noc(C3CC3)n2)CC1C (configuration not stated),0.0669,22.8,-4.5,-13.4,-3.87,1.14,10.7,-0.744,1.48,11.4,-3.63
CCc1cnc(C)nc1NCCN1CCCCCC1,-0.998,5.2,-1.3,10.8,-0.295,0,14.3,0.592,14,16.1,-4.71
Cc1nn(C)c(C)c1C1COCCN1C(=O)c1cnc(N)c(Cl)c1 (configuration not stated),-2.77,23.4,2.76,-1.47,-2.62,0.356,10.1,4.22,3.88,19.5,-7.54
COc1ccc2c(c1)CN(Cc1nc3ccsc3c(=O)[nH]1)CC2,-2.79,-5.06,-0.628,14.2,-1.79,1.9,2.05,24.5,3.45,1.27,21.3
O=C1CCSCC(C(=O)N2CCOCC2)N1 (configuration not stated),-5.1,2.74,-1.73,-8.51,-2.74,-0.455,5.5,16,2.15,7.5,0.585
O=C(Cc1ccc2c(c1)OCCO2)NCCc1nnc2n1CCC2,-2.17,24.3,22.3,-3.07,3.87,-7.62,10.8,2.82,4.43,18.5,-9.97
Cc1cnn(CC2CCCN2CC(=O)N(C)CCC#N)c1 (configuration not stated),-1.24,-5.41,-5.26,5.88,-0.386,-0.476,11.4,-14.1,-2.65,-2.44,91.2

# From ChEMBL document CHEMBL3988442, “University of Dundee, Small-Polar-MMV Screening Library” (2021)
